“And” between values parts separate entries of the source, which are not always exact repeats. Equal entries are not always repeated. Inconclusive results are not listed. Where a structure was tested more than once in an assay, its records may differ in their call. The source made the active and inactive calls. Unless noted, calls come from the whole dose curve; as a rule, active = well fitted curve in the direction sought with a large enough effect in the repeat runs; inconclusive = weak or mixed curves; inactive = no such curve, though single readings can be large; an effect the other way counts as inactive or inconclusive.

The nature of test [1]: qHTS assay to identify small molecule antagonists of the thyroid receptor (TR) signaling pathway - cell viability counter screen (AID 743064). Note: nearly all actives have a fitted effect of over 50% in size. Note: potency is the fitted concentration of half-maximal effect. Summed up: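 Fluorescence from CellTiter-Fluor, added after 23.5 h exposure at 37 °C, reported viability of GH3.TRE-Luc cells co-treated with compound and 1 nM T3. Measured in the same wells as the luciferase TR readout.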
In general terms: In qHTS, concentration-response curves come from the screen itself.

Test [2] is described as follows: qHTS assay to identify small molecule antagonists of the thyroid receptor (TR) signaling pathway (AID 743065). Note: nearly all actives have a fitted effect of over 55% in size. Note: potency is the fitted concentration of half-maximal effect. Summed up:
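GH3.TRE-Luc rat pituitary cells carrying two TR response elements driving luciferase were plated for 4 h, given compound plus 1 nM T3 (final), and incubated 23.5 h at 37 C. ONE-Glo luminescence measured reporter inhibition; CellTiter-Fluor fluorescence tracked cytotoxicity.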

Test [3] has as its system thyroid hormone receptor (rat, GH3 cells). Description: qHTS assay to identify small molecule agonists of the thyroid receptor (TR) signaling pathway (AID 743066; calls by dose curve).
Test [4] is described as follows: qHTS assay to identify small molecule antagonists of the estrogen receptor alpha (ER-alpha) signaling pathway - cell viability counter screen (AID 743074; calls by dose curve;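 note: HEK293 cells carrying ER-alpha-UAS-bla reporter stimulated with 17beta-estradiol; nearly all actives have a fitted effect of over 45% in size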; note: potency is the fitted concentration of half-maximal effect).
Test [5] in a line: qHTS assay to identify small molecule antagonists of the estrogen receptor alpha (ER-alpha) signaling pathway using the BG1 cell line - cell viability counter screen (AID 743081).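 Note: compound given together with 17beta-estradiol as the ER stimulus; nearly all actives have a fitted effect of over 45% in size.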 Note: potency is the fitted concentration of half-maximal effect.
Test [6] concerns the target Aromatase (Homo sapiens) (UniProt P11511). The test is described as follows: qHTS assay to identify aromatase inhibitors (AID 743083). Note: nearly all actives have a fitted effect of over 55% in size. Note: potency is the fitted concentration of half-maximal effect.
The nature of test [7]: qHTS assay to identify aromatase inhibitors - cell viability counter screen (AID 743084).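 Note: cells stimulated with testosterone during compound exposure; nearly all actives have a fitted effect of over 55% in size.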 Note: potency is the fitted concentration of half-maximal effect.
Test [8] has as its target Aryl hydrocarbon receptor (Homo sapiens) (UniProt P35869). The test is described as follows: qHTS assay to identify small molecule that activate the aryl hydrocarbon receptor (AhR) signaling pathway (AID 743085).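 For activation: HG2L7.5c1 human HepG2 liver cells with stably integrated DRE-driven firefly reporter; series mostly up to about 70 µM.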 Note: nearly all actives have a fitted effect of over 15% in size. Note: potency is the fitted concentration of half-maximal effect. In a few lines:
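Cell line HG2L7.5c1 (human hepatoma, 20× DRE-luc). Plated, 5 h 37C, compound/DMSO added, 24 h 37C. CellTiter-Fluor 30 min 37C → fluorescence; then ONE-Glo 30 min RT → luminescence.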

The nature of test [9]: qHTS assay to identify small molecule that activate the aryl hydrocarbon receptor (AhR) signaling pathway - cell viability counter screen (AID 743086). Note: nearly all actives have a fitted effect of over 45% in size. Note: potency is the fitted concentration of half-maximal effect. In a few lines: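 HepG2-AhR-luc (HG2L7.5c1) cells, 4000/well, were preincubated 5 h at 37C, exposed to compound in qHTS format for 24 hr at 37C, then given CellTiter-Fluor for 30 min; viability was read as fluorescence in the reporter wells.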

The target in test [10] is Peroxisome proliferator-activated receptor gamma (Homo sapiens) (UniProt P37231). Description: qHTS assay to identify small molecule agonists of the peroxisome proliferator-activated receptor gamma (PPARg) signaling pathway (AID 743094; active = well fitted activation curve with a large enough effect in the signal ratio in the repeat runs, not every such curve was filed as active; the % refers to the signal ratio). Summed up:
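Compounds dissolved in DMSO were added to PPARg UAS-bla HEK293H cells for 17 h at 37C, and reporter expression was quantified by fluorescence intensity after 1 h with LiveBLAzer B/G FRET substrate.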

The target in test [11] is Estrogen receptor (Homo sapiens) (UniProt P03372). The test is described as follows: qHTS assay to identify small molecule agonists of the estrogen receptor alpha (ER-alpha) signaling pathway (AID 743075; calls by dose curve;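 note: HEK293 GripTite cells with ER-alpha and UAS-driven beta-lactamase reporter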).
Test [12] has the same target. The test is described as follows: qHTS assay to identify small molecule agonists of the estrogen receptor alpha (ER-alpha) signaling pathway using the BG1 cell line (AID 743079). Note: nearly all actives have a fitted effect of over 20% in size.
Test [13] in a line: qHTS assay to identify small molecule antagonists of the estrogen receptor alpha (ER-alpha) signaling pathway using the BG1 cell line (AID 743080; calls by dose curve;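 note: BG1 cells stimulated with 17beta-estradiol alongside compound; series mostly up to about 70 µM; nearly all actives have a fitted effect of over 25% in size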). Summed up:
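Seeding, 24 h rest, compound transfer from DMSO, 17beta-estradiol addition, 21.5 h incubation, CellTiter-Fluor (30 min, 37 C), then ONE-Glo (30 min, room temperature): this sequence was run on BG1-Luc-4E2 reporter cells.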

A short description of test [14]: qHTS assay to identify small molecule antagonists of the peroxisome proliferator-activated receptor gamma (PPARg) signaling pathway - cell viability counter screen (AID 743194). Note: nearly all actives have a fitted effect of over 55% in size. Note: potency is the fitted concentration of half-maximal effect. In a few lines: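 PPARg-UAS-bla HEK293H cells were plated, rested 5 h at 37 C, then treated with compounds plus rosiglitazone (50 nM final) for 17 h at 37 C; viability was then read by CellTiter-Glo luminescence after 30 min at room temperature.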

Test [15] can be described thus: qHTS assay for small molecule activators of the heat shock response signaling pathway - cell viability counter screen (AID 743209). Note: nearly all actives have a fitted effect of over 50% in size. Note: potency is the fitted concentration of half-maximal effect. In a few lines: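 Readout: CellTiter-Glo luminescence, 30 min at room temperature. System: HSE-bla HeLa cells, 1500/well, plated overnight. Treatment: compounds in DMSO, 5 h at 37 C.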
Test [16] can be described thus: qHTS assay to identify small molecule agonists of the peroxisome proliferator-activated receptor delta (PPARd) signaling pathway - cell viability counter screen (AID 743211). Note: nearly all actives have a fitted effect of over 55% in size. Note: potency is the fitted concentration of half-maximal effect. In a few lines:
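HEK293H PPARd-bla, 3000 cells/well; 5 h preincubation 37C/5% CO2; cpd in DMSO, 17 h 37C; B/G FRET substrate 2 h RT; CellTiter-Glo 30 min RT, luminescence.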

Test [17] addresses Peroxisome proliferator-activated receptor gamma (Homo sapiens) (UniProt P37231). Description: qHTS assay to identify small molecule antagonists of the peroxisome proliferator-activated receptor gamma (PPARg) signaling pathway (AID 743191; calls by dose curve; note: series mostly up to about 63 µM; nearly all actives have a fitted effect of over 30% in size). Summed up: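 GeneBLAzer PPARg UAS-bla HEK293H cells carrying a UAS-driven beta-lactamase reporter were plated at 3000 cells/well, preincubated 5 h at 37C, then given compound for 17 h at 37C; LiveBLAzer B/G FRET substrate was read after 1 h at room temperature.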

A short description of test [18]: qHTS assay for small molecule agonists of the antioxidant response element (ARE) signaling pathway (AID 743202; active = well fitted activation curve with a large enough effect in the signal ratio in the repeat runs, not every such curve was filed as active; the % refers to the signal ratio; note: potency is the fitted concentration of half-maximal effect). In a few lines:
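Read-out: LiveBLAzer B/G FRET substrate fluorescence after 2 h at room temperature, following 16 h compound treatment at 37 C of HepG2 cells carrying an ARE-driven beta-lactamase reporter.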

The nature of test [19]: qHTS assay for small molecule activators of the heat shock response signaling pathway (AID 743210; active = well fitted activation curve with a large enough effect in the signal ratio in the repeat runs, with a control signal flat, not every such curve was filed as active; the % refers to the signal ratio; note: series mostly up to about 63 µM). In a few lines:
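HSE-bla HeLa cells (beta-lactamase reporter under heat shock response elements) were exposed to compounds for 5 h at 37 C, then loaded with LiveBLAzer B/G FRET substrate for 2.5 h at room temperature before fluorescence reading.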

Chain of Aromatase (Homo sapiens) (P11511 whole entry, looked up): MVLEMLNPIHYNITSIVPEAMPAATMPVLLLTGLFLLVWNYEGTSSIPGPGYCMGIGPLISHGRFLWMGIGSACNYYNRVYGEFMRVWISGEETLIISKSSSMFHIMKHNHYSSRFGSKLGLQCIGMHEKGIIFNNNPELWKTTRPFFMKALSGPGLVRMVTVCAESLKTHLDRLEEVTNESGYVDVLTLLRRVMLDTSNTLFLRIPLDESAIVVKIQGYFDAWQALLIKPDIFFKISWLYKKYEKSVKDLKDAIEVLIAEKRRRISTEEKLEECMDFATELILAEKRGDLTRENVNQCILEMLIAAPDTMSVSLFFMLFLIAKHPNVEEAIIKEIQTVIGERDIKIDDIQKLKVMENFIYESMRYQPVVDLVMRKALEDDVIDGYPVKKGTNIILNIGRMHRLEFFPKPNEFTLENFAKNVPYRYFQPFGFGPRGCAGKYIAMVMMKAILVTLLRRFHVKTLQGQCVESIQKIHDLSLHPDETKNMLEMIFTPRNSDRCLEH
Chain of Aryl hydrocarbon receptor (Homo sapiens) (P35869 whole entry, looked up): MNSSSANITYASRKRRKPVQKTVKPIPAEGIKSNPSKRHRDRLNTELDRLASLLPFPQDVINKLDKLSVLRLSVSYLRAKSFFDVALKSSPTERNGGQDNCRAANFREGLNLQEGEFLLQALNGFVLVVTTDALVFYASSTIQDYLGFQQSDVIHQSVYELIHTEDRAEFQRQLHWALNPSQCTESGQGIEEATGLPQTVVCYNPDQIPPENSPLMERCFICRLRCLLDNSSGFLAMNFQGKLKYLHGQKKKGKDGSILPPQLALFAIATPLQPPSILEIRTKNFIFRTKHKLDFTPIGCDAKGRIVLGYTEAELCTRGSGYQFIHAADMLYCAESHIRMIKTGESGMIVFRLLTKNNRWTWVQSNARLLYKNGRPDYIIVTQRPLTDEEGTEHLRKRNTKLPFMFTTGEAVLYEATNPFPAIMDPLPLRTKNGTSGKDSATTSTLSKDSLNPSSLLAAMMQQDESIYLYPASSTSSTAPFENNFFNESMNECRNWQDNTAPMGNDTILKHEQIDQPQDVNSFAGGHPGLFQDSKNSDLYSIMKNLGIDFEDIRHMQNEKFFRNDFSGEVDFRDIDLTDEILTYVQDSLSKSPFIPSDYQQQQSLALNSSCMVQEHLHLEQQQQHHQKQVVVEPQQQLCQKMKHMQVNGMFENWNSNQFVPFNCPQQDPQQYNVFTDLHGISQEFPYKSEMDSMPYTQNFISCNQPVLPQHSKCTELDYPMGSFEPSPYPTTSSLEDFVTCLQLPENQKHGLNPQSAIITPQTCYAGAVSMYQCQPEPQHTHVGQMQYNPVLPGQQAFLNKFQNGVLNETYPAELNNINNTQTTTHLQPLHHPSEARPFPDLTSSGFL
Chain of Peroxisome proliferator-activated receptor gamma (Homo sapiens) (P37231 whole entry, looked up): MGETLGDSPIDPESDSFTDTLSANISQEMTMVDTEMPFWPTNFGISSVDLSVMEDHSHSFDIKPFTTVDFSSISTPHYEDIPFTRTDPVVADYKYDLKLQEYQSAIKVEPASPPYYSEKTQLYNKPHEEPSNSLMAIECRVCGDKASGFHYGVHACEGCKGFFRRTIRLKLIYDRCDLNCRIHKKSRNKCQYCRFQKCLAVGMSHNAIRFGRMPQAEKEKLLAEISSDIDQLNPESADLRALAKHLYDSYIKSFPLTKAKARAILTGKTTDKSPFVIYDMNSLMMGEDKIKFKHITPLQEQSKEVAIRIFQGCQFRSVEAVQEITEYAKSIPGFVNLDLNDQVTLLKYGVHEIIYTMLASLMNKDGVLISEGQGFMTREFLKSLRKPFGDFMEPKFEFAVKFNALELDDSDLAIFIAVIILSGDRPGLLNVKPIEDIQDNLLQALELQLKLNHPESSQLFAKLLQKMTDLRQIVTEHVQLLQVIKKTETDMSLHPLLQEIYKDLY
Chain of Estrogen receptor (Homo sapiens) (P03372 whole entry, looked up): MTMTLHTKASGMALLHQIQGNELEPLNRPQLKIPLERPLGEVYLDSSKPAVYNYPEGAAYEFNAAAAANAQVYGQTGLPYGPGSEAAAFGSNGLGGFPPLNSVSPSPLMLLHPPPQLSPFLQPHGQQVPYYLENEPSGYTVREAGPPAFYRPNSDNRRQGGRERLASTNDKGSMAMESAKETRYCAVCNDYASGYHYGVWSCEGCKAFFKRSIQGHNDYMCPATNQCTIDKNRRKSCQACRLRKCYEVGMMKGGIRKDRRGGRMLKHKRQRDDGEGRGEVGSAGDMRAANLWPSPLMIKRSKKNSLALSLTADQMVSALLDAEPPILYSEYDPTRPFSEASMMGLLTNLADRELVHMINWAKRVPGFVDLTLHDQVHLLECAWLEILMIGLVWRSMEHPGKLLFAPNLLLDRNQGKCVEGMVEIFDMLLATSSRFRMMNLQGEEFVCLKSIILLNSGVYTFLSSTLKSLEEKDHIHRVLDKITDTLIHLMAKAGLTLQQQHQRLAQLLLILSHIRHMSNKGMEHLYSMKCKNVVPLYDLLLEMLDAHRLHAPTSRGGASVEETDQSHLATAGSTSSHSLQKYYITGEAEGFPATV

Consider `C[S+](CC[C@H](N)C(=O)O)C[C@H]1O[C@@H](n2cnc3c(N)ncnc32)[C@H](O)[C@@H]1O` (stereo partly specified), for which the Potency result in test [1], in test [2], in test [3], in test [4], in test [5] and in test [6] was “inactive” in each case. The Potency entry in [7], in [8], in [9] and in test [10] was “inactive” throughout.
For the compound `NCC[C@H](O)C(=O)N[C@@H]1C[C@H](N)[C@@H](O[C@H]2O[C@H](CN)CC[C@H]2N)[C@H](O)[C@H]1O[C@H]1O[C@H](CO)[C@@H](O)[C@H](N)[C@H]1O`, the Potency entry in test [1], in test [2], in [3], in test [4], in test [5] and in test [6] was “inactive” each time. For the same compound, the Potency result in test [7], in test [8], in [9] and in test [10] was “inactive” each time.
On to `CC(C)C[C@@H](NC(=O)[C@@H](O)[C@H](N)Cc1ccccc1)C(=O)O`, for which the Potency in test [1] was 1.68 µM (active); in test [5], 2.37 µM (active); in test [7] it was 0.75 µM (active); in [9], 0.376 µM (active). For the same compound, the Potency result in [2], in test [3], in test [11], in test [12], in test [13] and in [6] was “inactive” throughout. For the same compound, the Potency entry in test [8] and in [10] was “inactive” in each case.
Take `NC(=O)[C@H]1O[C@@H](O)[C@H](O)[C@@H](O)[C@@H]1O`: the Potency entry in [1], in test [2], in test [3], in test [4], in test [5] and in [6] was “inactive” in each case. Moreover, the Potency entry in test [7], in test [8], in test [9] and in [10] was “inactive” throughout.
`CN1CCN(CCCN2c3ccccc3Sc3ccc(C(F)(F)F)cc32)CC1`: the Potency is 10.6 µM (active) in test [1]; 9.44 µM (active) in test [2]; 26.6 µM (active) in test [6]; 29.8 µM (active) in [7]; 29.8 µM (active) in [14]; 29.8 µM (active) in test [15]. Moreover, the Potency in test [16] is 18.8 µM (active). For the same compound, the Potency result in [3], in test [5] and in test [8] was “inactive” in each case.
As to `C[C@@H]1C(=O)NC2=Nc3cccc(Cl)c3CN21`, the Potency entry in test [1], in test [2], in test [3], in test [4], in test [5] and in [6] was “inactive” in each case. In addition, the Potency entry in [7], in test [8], in test [9] and in [10] was “inactive” each time.
For `Cc1ccc(Cl)c(N)c1Cl`, the Potency entry in test [1], in test [2], in test [3], in test [4], in test [5] and in [6] was “inactive” throughout. Also, the Potency entry in [7], in test [8], in test [9], in [10], in [17] and in test [14] was “inactive” in each case. In [15], the Potency entry was “inactive”.
For the compound `COc1cc([C@@H]2c3cc4c(cc3[C@@H](O[C@@H]3O[C@@H]5CO[C@@H](C)O[C@H]5[C@H](O)[C@H]3O)[C@H]3COC(=O)[C@H]23)OCO4)cc(OC)c1O`, the Potency was 4.28 µM (active) in test [1]; 9.44 µM (active) and 3.4 µM (active) in [2]. The Potency result in test [3], in test [4], in test [5], in [6], in [7] and in test [8] was “inactive” each time. Besides, the Potency result in test [9] and in [14] was “inactive” each time.
On to `CN(C)CCOc1ccc(/C(=C(/CCCl)c2ccccc2)c2ccccc2)cc1`, for which the Potency in test [1] is 10.6 µM (active) and 10.2 µM (active); in test [2], 11.9 µM (active) and 8.09 µM (active); in test [6] it was 21.1 µM (active) and 6.42 µM (active); in test [7], 45.5 µM (active); in test [9], “inactive and 40.5 µM (active)”; in test [14] it was 25.8 µM (active). Moreover, the Potency in [15] is 28.9 µM (active); in test [16], 14.5 µM (active). Further, the Potency entry in test [3], in test [5], in test [8] and in [10] was “inactive” in each case.
With `NC(=S)NS(=O)(=O)c1ccc(N)cc1`, the Potency result in test [1], in test [2], in test [3], in test [4], in test [6] and in test [7] was “inactive” each time. The Potency result in test [8], in test [9] and in test [10] was “inactive” throughout.
As for `CNCC(=O)N[C@@H](CCCN=C(N)N)C(=O)N[C@H](C(=O)N[C@@H](Cc1ccc(O)cc1)C(=O)N[C@H](C(=O)N[C@@H](Cc1cnc[nH]1)C(=O)N1CCC[C@H]1C(=O)N[C@@H](C)C(=O)O)C(C)C)C(C)C`, the Potency result in test [1], in test [2], in test [3], in [4], in test [5] and in test [6] was “inactive” throughout. The Potency result in test [7], in test [8], in [9] and in test [10] was “inactive” throughout.
With `CCN(CC)C(=O)c1cccnc1`, the Potency entry in [1], in test [2], in test [3], in [4], in test [5] and in test [9] was “inactive” throughout.
As for `CCN1CCCC1CNC(=O)c1cc(S(=O)(=O)CC)ccc1OC` (stereo unspecified), the Potency result in test [1], in test [2], in test [3], in test [4], in [5] and in test [6] was “inactive” in each case. Also, the Potency result in [7], in [8], in [9] and in [10] was “inactive” each time.
As to `COc1c(Br)cc(Br)c(C)c1Br`, the Potency result in [1], in [2], in test [3], in [4], in test [5] and in [9] was “inactive” throughout. The Potency result in [14], in [18], in [15] and in test [16] was “inactive” each time. The result in test [19] was inactive.
Regarding `C=C1C(CCl)(CCl)C2(Cl)C(Cl)C(Cl)C1(Cl)C2(Cl)Cl` (stereo unspecified), the Potency in [1] is 5.96 µM (active) and 67.8 µM (active); in [2], 5.31 µM (active) and 48 µM (active); in [4] it was 23.9 µM (active); in test [6] it was 29.8 µM (active) and 60.4 µM (active); in [7], 53.8 µM (active); in test [14] it was 54.3 µM (active). In addition, the values for the Potency in test [15] and in test [16] were 54.3 µM (active) and 34.3 µM (active), respectively. In addition, the Potency result in test [3], in [5], in test [8] and in [9] was “inactive” in each case.
`c1ccc2cc3c4ccccc4c4ccccc4c3cc2c1`: the Potency result in [1], in test [2], in [3], in [4], in test [5] and in test [7] was “inactive” each time. Also, the Potency entry in [9], in test [14] and in [16] was “inactive” in each case. Moreover, the Potency was 0.0973 µM (active) in test [8] and 1.94 µM (active) in test [18].

For the origin of these results see PubChem BioAssay (Tox21).
